Reference: PubChem BioAssay (NCATS)
Records with an inconclusive call do not appear. A call without a number means that no potency is given here. Active and inactive are the calls of the source. Calls follow the shape of the dose curve; as a rule, active = well fitted cell-killing curve with a large enough effect; inconclusive = small, poorly fitted or top-dose-only effect; inactive = flat fitted curve, though single readings scatter.
Potency is read from the fitted curve at half-maximal effect.

Assay: qHTS of pediatric cancer cell lines to identify multiple opportunities for drug repurposing: Primary screen for control Hh wild type fibroblast cells (AID 1347106); also: nearly all actives have a fitted effect of over 55% in size
Conditions: Hh wild-type fibroblast viability, CellTiter-Glo luminescence, 48 h; series mostly up to 46 µM
In short: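 Cells (500-1,000/well) in growth media were settled 5 h at 37 degrees C, then given compounds for 48 h. Viability was read as CellTiter-Glo luminescence. Primary runs used MIPE at 11 points (0.78 nM-46 µM) and NPC at 8 points (0.59 nM-46 µM); follow-ups used 11 points.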
With `CC(=O)NC(C)c1ccc(Oc2ccc(OC(C)C)cc2)cc1` (stereo not drawn) the Potency was “inactive”. For `CCOC(=O)N[C@@H]1CC[C@@H]2[C@@H](C1)C[C@H]1C(=O)O[C@H](C)[C@H]1[C@@H]2C=Cc1ccc(-c2cccc(F)c2)cn1`, the Potency was “inactive”. With `Nc1cccc(S(=O)(=O)N2CCCN(S(=O)(=O)c3ccc4c(c3)OCCO4)CC2)c1` the Potency was “inactive”. With `Cn1cc(-c2ccc3nnc(C(F)(F)c4ccc5ncccc5c4)n3n2)cn1` the Potency was “inactive”. For `CCCn1c(=O)c2[nH]c(C34CC5CC3C[C@@H](C5)C4)nc2n(CCC)c1=O`, the Potency was “inactive”. In the case of `Cc1ccccc1C(C(=O)NC1CCCC1)N(C(=O)Cn1cnc2ccccc21)c1cccc(F)c1` (stereo not drawn), the Potency is reported as “inactive”. For `O=c1[nH]c(-c2ccc(C(F)(F)F)cc2)nc2c1CSCC2`, the Potency was “inactive”. With `COc1cc2c(cc1OC)CN(CCc1ccc(NC(=O)c3cccc4c(=O)c5cccc(OC)c5[nH]c34)cc1)CC2` the Potency was “inactive”. With `CC(=O)Oc1ccccc1C(=O)O` the Potency was “inactive”. With `CN[C@@H](C)C(=O)N[C@H]1CCCC[C@H]2CC[C@@H](C(=O)N[C@@H](c3ccccc3)c3cn(CCCCc4ccc(CCCCn5cc([C@@H](NC(=O)[C@@H]6CC[C@@H]7CCCC[C@H](NC(=O)[C@H](C)NC)C(=O)N76)c6ccccc6)nn5)cc4)nn3)N2C1=O` the Potency was “inactive”. In the case of `CC(C)(C)OC(=O)CN(Cc1ccc(Cl)cc1)Cc1ccc([N+](=O)[O-])s1`, the Potency is reported as “inactive”. In the case of `Cc1cc(C=c2sc3nc4ccccc4n3c2=O)c(C)n1-c1ccccc1`, the Potency is reported as “inactive”. For `OCCn1cc(-c2cnc3nnn(Cc4ccc5ncccc5c4)c3n2)cn1`, the Potency was “inactive”. In the case of `N#Cc1ccc(C(c2ccc(C#N)cc2)n2cncn2)cc1`, the Potency is reported as “inactive”. For `COc1cc(F)c(F)c(Nc2ccc(I)cc2F)c1NS(=O)(=O)C1(C[C@H](O)CO)CC1`, the Potency was “inactive”. For `Cc1cc(-c2ccc(CC(=O)Nc3ccc(-c4cccnc4)cc3)cc2)ccn1`, the Potency was “inactive”. With `CC(C)(N)C(=O)N[C@H](COCc1ccccc1)C(=O)N1CCC2(CC1)CN(S(C)(=O)=O)c1ccccc12` the Potency was “inactive”. For `CCCc1nn(C)c2c(=O)[nH]c(-c3cc(S(=O)(=O)N4CCN(C)CC4)ccc3OCC)nc12`, the Potency was “inactive”. In the case of `CCC(C)N(C)C(=O)c1cc2ccccc2c(-c2ccccc2Cl)n1` (stereo not drawn), the Potency is reported as “inactive”. In the case of `O=C1CCCC2=C1C(c1[nH]ncc1Cl)N=C(Nc1nc3ccccc3o1)N2` (stereo not drawn), the Potency is reported as “inactive”. With `S=C(NCc1ccc2c(c1)OCO2)N1CCN(c2ncnc3c2oc2ccccc23)CC1` the Potency was “inactive”. With `CC1(C)CNc2cc(NC(=O)c3cccnc3NCc3ccncc3)ccc21` the Potency was “inactive”. In the case of `CCc1cncnc1N1CCN(Cc2nc3ccc(C(F)(F)F)cc3[nH]2)CC1`, the Potency is reported as “inactive”. With `CCn1c(-c2nonc2N)nc2c(C#CC(C)(C)O)ncc(OC[C@H]3CCCNC3)c21` the Potency was “inactive”. In the case of `CS(=O)(=O)c1cccc(CNc2nc(Nc3ccc4c(c3)CCC(=O)N4)ncc2C(F)(F)F)c1`, the Potency is reported as “inactive”. With `Nc1ncnc2nc(-c3ccc(N4CCOCC4)nc3)cc(-c3cccc(Br)c3)c12` the Potency was “inactive”. For `Cc1csc(NC(=O)c2sc3nc4c(c(C(F)(F)F)c3c2N)CCC4)n1`, the Potency was 2.64 µM (active). In the case of `NC(=O)C1CCCc2c1[nH]c1ccc(Cl)cc21` (stereo not drawn), the Potency is reported as “inactive”. For `CN(C(=O)c1ccc(F)cc1C(F)(F)F)C1CCN(c2nnc(-c3ccnn3C)c3ccccc23)CC1`, the Potency was “inactive”. For `COc1c(Cl)cc2c([nH]c3cnccc32)c1NC(=O)c1cccnc1C`, the Potency was “inactive”. In the case of `CCCCCCCc1ccc(CCc2cccc(O)c2C(=O)O)cc1`, the Potency is reported as “inactive”. With `CC[C@@H](C)[C@H](NC(=O)[C@H](CC1CCCCC1)NC(=O)c1ccno1)C(=O)N1CCC2(CCc3ccccc32)CC1` the Potency was “inactive”. In the case of `COc1ccc(CC2=NN3C([C@@H](CCc4ccccc4)[C@@H](C)O)=NC(C)C3C(=O)N2)cc1OC` (stereo partly drawn), the Potency is reported as “inactive”.
